Hits are enriched below; roughly 11% of the tested compounds scored in any of these assays.
IMPase cell inh: qHTS Assay for Identifying the Cell-Membrane Permeable IMPase Inhibitors; inhibition (IP1 accumulation), % at 46.1 µM; Inositol monophosphatase 1 (Rattus norvegicus), P97697; CHO-M1 cells, IP1 accumulation, HTRF TR-FRET ratio; 120,000 tested, under 10 active; active means well fitted curve in the direction sought with a large enough effect in the signal ratio, not every such curve was filed as active; inconclusive means small, poorly fitted or top-dose-only effect, or a change in a side signal; inactive means no such curve, though single readings can be large or run the other way; the % refers to the signal ratio;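 further: cells stimulated with carbachol in lithium chloride buffer; plate controls were DMSO basal wells for no effect and reference inhibitor wells for full effect; higher means more IMPase inhibition seen as more IP1 and lower FRET ratio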
Target sequence (P97697 whole entry, looked up): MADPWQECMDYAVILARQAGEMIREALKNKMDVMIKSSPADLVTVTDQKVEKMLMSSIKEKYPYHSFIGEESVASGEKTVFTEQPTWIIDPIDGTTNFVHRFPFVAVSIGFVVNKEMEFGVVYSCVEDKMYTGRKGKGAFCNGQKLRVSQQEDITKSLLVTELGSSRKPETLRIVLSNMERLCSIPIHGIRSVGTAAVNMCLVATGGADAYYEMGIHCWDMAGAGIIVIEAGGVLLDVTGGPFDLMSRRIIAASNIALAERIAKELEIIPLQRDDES
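CHO-M1, 2000 cells/well, cultured 16–30 h; cpd up to 46 uM; carbachol (50 uM solution, stimulation buffer w/ 50 mM LiCl, pH 7.4), 30 min 37C; IP-One TR-FRET, 10 min RT; Ex 320/Em 665, 620; Hill-fit AC50.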
NPSR antag: qHTS Assay for Antagonists of the Neuropeptide S Receptor: cAMP Signal Transduction. Q6W5P4. CHO-NPSR cells, cAMP TR-FRET, antagonist mode. Potency, µM (doses to about 38.3 µM), inactives show at the highest dose activity change, negative = inhibition, hits mostly inhibitors. actives 1% (n = 220,000). AID 1461, 2008; active means well fitted curve in the direction sought with a large enough effect; inconclusive means small, poorly fitted or top-dose-only effect, or another doubt; inactive means no such curve, though single readings can be large; an effect the other way counts as inactive or inconclusive; further: potency means the concentration at half of the fitted maximal effect; nearly all actives have a fitted effect of over 50% in size
Target sequence (Q6W5P4 whole entry, looked up): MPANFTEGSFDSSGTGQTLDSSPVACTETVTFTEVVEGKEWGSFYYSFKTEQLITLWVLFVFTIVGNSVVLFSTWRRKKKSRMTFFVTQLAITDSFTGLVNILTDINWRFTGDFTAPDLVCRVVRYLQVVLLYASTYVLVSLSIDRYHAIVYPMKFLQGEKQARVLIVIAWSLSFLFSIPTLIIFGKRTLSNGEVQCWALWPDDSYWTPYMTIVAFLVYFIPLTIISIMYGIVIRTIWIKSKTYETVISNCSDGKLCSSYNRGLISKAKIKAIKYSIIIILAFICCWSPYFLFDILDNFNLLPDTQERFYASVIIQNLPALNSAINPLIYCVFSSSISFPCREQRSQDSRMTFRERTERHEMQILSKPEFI
IMPase Li inh: qHTS Assay for Identifying the Cell-Membrane Permeable IMPase Inhibitors: Potentiation with Lithium | CHO-M1 cells, IP1 TR-FRET (IP-One), carbachol + lithium | Potency, µM (series often up to 59.4 µM), inactives show at the top dose activity, negative = IMPase inhibition, actives largely listed as inhibitors | actives 0.35% (n = 210,000); active means well fitted curve in the direction sought with a large enough effect; inconclusive means small, poorly fitted or top-dose-only effect, or another doubt; inactive means no such curve, though single readings can be large; an effect the other way counts as inactive or inconclusive;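 further: IP1 builds up when IMPase is blocked and the TR-FRET signal falls; potency means the concentration at half of the fitted maximal effect; plate controls were basal vehicle for no effect and high inhibitor control for full effect; nearly all actives have a fitted effect of over 50% in size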
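CHO cells stably expressing M1 receptor (2000/well) were cultured 16–30 h, then exposed to compounds with a small lithium addition for 30 min at 37C. IP1 was measured by TR-FRET competition; AC50 from Hill fits.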
ALDH1A1 block: qHTS Assay for Inhibitors of Aldehyde Dehydrogenase 1 (ALDH1A1) | Aldehyde dehydrogenase 1A1 (Homo sapiens), P00352 | Purified ALDH1A1, NADH fluorescence, propionaldehyde substrate | Potency, µM (titrated, usually from 75.3 µM), for the others: top-dose activity, negative = inhibition, usual class: inhibitors | actives 7.3% (n = 220,000) | AID 1030, 2008;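 further: potency means the concentration at half of the fitted maximal effect; plate controls were no enzyme wells and a reference inhibitor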
HPGD inh: qHTS Assay for Inhibitors of HPGD (15-Hydroxyprostaglandin Dehydrogenase) | 15-hydroxyprostaglandin dehydrogenase [NAD(+)] (Homo sapiens), P15428 | purified HPGD, NADH fluorescence kinetic, PGE2 substrate | Potency, µM, without a hit: top-dose activity change, negative = inhibition, usual class: inhibitors | actives 4.3% (n = 150,000) | AID 894, 2007; further: potency means the concentration at half of the fitted maximal effect
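20 nM HPGD preincubated 15 min at room temperature with compound in 50 mM Tris-HCl pH 8, 0.01% Tween 20. Started with 1 mM NAD+ and 30 uM prostaglandin E2; NADH fluorescence (360/450 nm) read 5 times over 30-s intervals, last minus first.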
PNC assembly inh: High Content Assay for Compounds that inhibit the Assembly of the Perinucleolar Compartment | PC3M PTB-GFP, PNC prevalence imaging, 16 h; active compounds read low | activity change (PNC), negative = inhibition, % at 10 µM | AID 2417, 2010 | actives 3.1% (n = 140,000);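 active means readout at or below -70, meaning at least 70% loss of cells showing the perinucleolar compartment, a nuclear body marking cancer cells; inconclusive means readout between -30 and a set limit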;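 further: plate controls were DMSO wells for no effect and camptothecin positive control wells for full effect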
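PC3M cells stably expressing PTB-GFP, 750–1000 cells/well, treated 16 h at 37 °C with compound (23 nl of library stock), in duplicate. After paraformaldehyde fixation and Hoechst stain, imaged at 20x; PNC prevalence scored by image analysis.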
* marks the source's active call; other numbers are inactive results; ? = inconclusive; · = not tested or not shown; [ ] = dose if it differs, or a comment. Unless noted, the call rests on the fitted dose curve; in most records, active means well fitted inhibition curve with a large enough effect (not every such curve was filed as active); inconclusive means small, poorly fitted or top-dose-only effect, or another doubt; inactive means no such curve, though single readings can be large or run the other way. Unless noted, on the % scale 0 is the no-effect control and ±100 the full control effect.

SMILES | IMPase cell inh | NPSR antag | IMPase Li inh | ALDH1A1 block | HPGD inh | PNC assembly inh
COc1cc(C2OCC3C(c4cc(OC)c(OC)c(OC)c4)OCC23)cc(OC)c1OC (configuration not stated) | · | 2% | · | · | · | ·
O=C(CN(CCc1ccccc1)C(=O)CNS(=O)(=O)c1ccccc1)NCc1ccco1 | 7 | -11%[46.1 µM] | 4%[38.3 µM] | -13% | -8% | ?
COc1ccc2sc(/C=C/c3ccccc3O)[n+](C)c2c1 | · | 13µM* | 34% | -13% | · | ·
C/C(=N\S(=O)(=O)c1ccc(C)cc1)Nc1cc(C(C)C)c(O)cc1C | 8 | -18%[46.1 µM] | 11% | 2.8µM* | -6% | ?
NNC(=O)c1cnn(Cc2ccccc2)c1N | -3 | -2% | 2% | 13µM* | -9% | -22
CC(/C=N/NC(=O)c1ccncc1)=C\c1ccc(C(C)C)cc1 | 0 | -12%[46.1 µM] | · | ? | · | ?
COc1cc(/C=C2/NC(=O)N(Cc3ccccc3F)C2=O)cc(OC)c1OC | · | 23% | -2% | 2.5µM* | · | ·
N#CC1=C(N)NC(SCC(=O)c2ccccc2)=C(C#N)C12CCCC2 | · | -11% | 5% | 13µM* | ? | 54
Cc1noc(C)c1COC(=O)CCCOc1ccc(Cl)cc1Cl | -15 | -26%[46.1 µM] | 12%[38.3 µM] | 14% | 18µM* | -26
Oc1[nH]c2ccccc2c1N=Nc1ccccc1F | · | 7% | -4% | 4% | -18% | ?
CC(=O)c1cc2c(cc1NC(=O)CCC1CCCC1)OCO2 | · | -9% | 8% | 4% | ? | 18
O=c1[nH]c(SCc2c(Cl)c(Cl)c(Cl)c(Cl)c2Cl)nc(=S)[nH]1 | · | · | 9% | -4%[13.5 µM] | 4µM* | ·
O=C(Nc1ccccc1Cl)OCc1cncs1 | · | 5% | 3% | -1% | · | ·
CCCn1cc(NC(=O)c2cc3n(n2)C(C(F)(F)F)CC(c2ccccc2)N3)cn1 (configuration not stated) | 3 | -15%[46.1 µM] | 5%[38.3 µM] | 12% | -7% | -87*
CCN(CC)S(=O)(=O)c1cccc(NC(=O)CCSc2ccc(Cl)cc2)c1 | · | -8% | 5% | 1% | -12% | -11
Cc1ccc(C)c(NC(=O)CSc2nnc(CCCCCNC(=O)OC(C)(C)C)o2)c1 | 10 | ? | 18% | 9.5µM* | 18µM* | 3
O=C(Nc1cnn(Cc2ccc(Cl)c(Cl)c2)c1)c1nc2ncccn2n1 | 6 | -5%[46.1 µM] | -2%[38.3 µM] | -3% | 20µM* | 21
Cc1nnc(-c2cnn(-c3ccccc3)c2N)n1Cc1cccc(C(F)(F)F)c1 | 7 | -17%[46.1 µM] | -14%[38.3 µM] | ? | 13µM* | -10
O=[N+]([O-])c1nn(-c2ccc3c(c2)OCCO3)n(O)c1=Nc1ccccc1 | · | -4% | 1% | 11µM* | -3% | ?
CCc1n[nH]c(=S)n1/N=C/c1cc(Br)c(O)c(OC)c1 | · | -6% | · | · | · | ·
COc1ccc(S(=O)(=O)NCCSCc2ccco2)cc1OC | 6 | 0%[46.1 µM] | 33%[38.3 µM] | ? | -11% | 3
O=C(CCn1nnc2ccccc21)Nc1nnc(Cc2ccccc2)s1 | 1 | -14%[46.1 µM] | -2% | ? | 32µM* | -16
CC(=O)NCCc1ccc(S(=O)(=O)Nc2cccnc2)cc1 | 7 | -4%[46.1 µM] | 0% | 0% | -2% | -82*
CC(=O)Nc1cccc(NC(=O)CSc2ncc(-c3ccccc3)[nH]2)c1 | · | 3% | 6% | -6% | · | ·
NNC(=O)c1[nH]c2ccc(Br)cc2c1-c1ccccc1 | · | 21% | · | 0.16µM* | · | ·
SMILES | IMPase cell inh | NPSR antag | IMPase Li inh | ALDH1A1 block | HPGD inh | PNC assembly inh
CSc1nc(N2CCOCC2)c2c(c1C#N)CC(C)(C)OC2 | -6 | -3%[46.1 µM] | 8%[38.3 µM] | -5% | -9% | 31
O=[N+]([O-])c1ccccc1N=Nc1c(O)[nH]c2ccc(S(=O)(=O)O)cc12 | · | · | -1% | -8%[13.5 µM] | 4µM* | ·
NS(=O)(=O)c1ccc(N2CCCC2=O)c([N+](=O)[O-])c1 | · | 16% | -1% | -15% | · | ·
Cc1nnc(SCc2nc3scc(-c4ccccc4)c3c(=O)[nH]2)s1 | · | 9% | · | 5% | · | ·
COc1ccc(CC(=O)Nc2cccc(/C(C)=N/NC(=O)c3cccc([N+](=O)[O-])c3)c2)cc1 | 7 | -26%[46.1 µM] | 6%[38.3 µM] | -10% | -11% | 15
CCN1CC(CN(C)Cc2nc(-c3ccco3)oc2C)CC1=O (configuration not stated) | · | -17% | 6% | ? | · | ·
O=C(O)c1cccc(CN2C(=O)SC(Nc3cccc4ccccc34)C2=O)c1 (configuration not stated) | · | 13% | 4% | ? | · | ·
CCOc1cc(CNC2CCCC2)ccc1OCc1ccccc1Cl | · | -39% | 16% | 3% | · | ·
COC(=O)CNC(=O)c1sc2ncn(CC(=O)Nc3ccc(C)c(Cl)c3)c(=O)c2c1C | · | -39% | 6% | 19% | · | ·
CCn1c(Cn2nnc(-c3ccccc3)n2)nnc1SCC(=O)Nc1cccc(C)c1C | 4 | ? | -10%[38.3 µM] | ? | -10% | 11
CCN1CC=C2C(C1)C(c1ccc(Cl)s1)C(C#N)=C(N)C2(C#N)C#N (configuration not stated) | 7 | -15%[46.1 µM] | -1%[38.3 µM] | ? | -23% | -20
COc1ccccc1-c1nc(-c2ccccn2)no1 | -3 | 5%[46.1 µM] | -4%[38.3 µM] | -10% | -23% | -5
C=CCSc1nc(-c2ccccc2)c(C#N)c(=O)[nH]1 | ? | -12%[46.1 µM] | ? | ? | ? | 11
COc1ccccc1OCC(=O)NNC(=S)NC(=O)c1ccco1 | -3 | -7%[46.1 µM] | 22%[38.3 µM] | 28µM* | -18% | ?
O=C(OCC(=O)N1CCN(c2ccccc2)CC1)c1ccc2ccccc2n1 | 6 | -14%[46.1 µM] | -2%[38.3 µM] | 8.9µM* | -7% | 3
CCOC(=O)c1c(NC(=O)CC(C)C)sc(C(C)=O)c1C | 6 | ? | 7% | ? | -15% | -100*

Screens: PubChem BioAssay, National Center for Advancing Translational Sciences (NCATS)
